D2 PAM-1 = HTS Assay for Positive Allosteric Modulators of the Human D2 Dopamine Receptor: Primary Screen for Potentiators; potentiation, % at 10 µM; HEK293 T-REx D2, calcium flux, EC20 dopamine potentiation; 340,000 tested, 0.34% active; D(2) dopamine receptor (Homo sapiens), P14416;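 active = potentiation over 3 SD above the plate norm, cut at about 30% in these data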; also: 0% is about no effect
Target sequence (P14416 whole entry, looked up): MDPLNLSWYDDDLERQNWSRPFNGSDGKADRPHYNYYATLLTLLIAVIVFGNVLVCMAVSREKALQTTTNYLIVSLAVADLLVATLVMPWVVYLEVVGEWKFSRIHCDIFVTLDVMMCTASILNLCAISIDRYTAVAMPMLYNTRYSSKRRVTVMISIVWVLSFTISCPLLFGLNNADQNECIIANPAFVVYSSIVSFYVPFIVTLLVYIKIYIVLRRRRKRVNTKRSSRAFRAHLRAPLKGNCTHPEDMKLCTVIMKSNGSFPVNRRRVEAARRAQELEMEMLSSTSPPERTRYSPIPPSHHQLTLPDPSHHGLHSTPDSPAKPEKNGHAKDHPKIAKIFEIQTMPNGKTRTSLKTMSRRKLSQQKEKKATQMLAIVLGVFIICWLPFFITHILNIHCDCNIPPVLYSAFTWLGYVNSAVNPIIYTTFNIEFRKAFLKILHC
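Potentiation of an EC20 dopamine calcium response is measured in a force-coupled, tetracycline-inducible Hek293 Trex D2 line. Compound-only kinetic reads over 180 s flag agonists before dopamine addition.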
D2 ag-1 = HTS Assay for Allosteric Agonists of the Human D2 Dopamine Receptor: Primary Screen for Agonists. D(2) dopamine receptor (Homo sapiens), P14416. HEK293 T-REx D2 cells, calcium flux agonist mode. activation, % at 2 µM. 340,000 tested, 0.53% active;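 active = activation over 3 SD above normal in the single-dose calcium agonist read, cut at about 30% in these data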; also: 0% is about no effect
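Tetracycline-induced HEK293 T-REx cells with force-coupled D2 receptor, plated overnight at 30 C, loaded with no-wash calcium dye. After a 10 s baseline, compound was pin-added and calcium flux read kinetically for 180 s; calcium rises flagged agonists.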
D2 antagonist = HTS Assay for Allosteric Antagonists of the Human D2 Dopamine Receptor: Primary Screen for Antagonists | 340,000 tested, 2% active | HEK293 TREx D2 cells, calcium flux, dopamine EC80 | AID 485344, 2010 | inhibition, % at 10 µM | D(2) dopamine receptor (Homo sapiens), P14416; in the data active = inhibition above about 30%; inactive = below that, where a call was filed; also: 0% is about no effect
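Measurement of antagonist activity uses fluorescent calcium dye in inducible HEK293 T-REx D2 cells: 10 s baseline, compound addition with 180 s read, EC80 dopamine addition with a further 180 s read.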
D2 PAM-2 = Beta-Arrestin HTS for Positive Allosteric Modulators of the Human D2 Dopamine Receptor: Potentiators; AID 624464, 2012; 360,000 tested, 0.23% active; DiscoveRx D2 beta-arrestin cells, luminescence, 90 min; 100% = 57 uM dopamine signal; potentiation, % (no concentration beside the values); in the data active = potentiation above about 50%; inconclusive = mostly about 30% to 49%
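PathHunter beta-arrestin assay in DiscoveRx D2 cells. Compounds were added with an EC20 of dopamine (50 nM final) for 90 min at 37 deg C. Luminescence was read 1 h after detection reagent, with 57 uM dopamine as the EC100 control.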
D2 ag-2 = Beta-Arrestin HTS for Positive Allosteric Modulators of the Human D2 Dopamine Receptor: Agonists | activation, % (test concentration not listed) | AID 624465, 2012 | 360,000 tested, 0.084% active | DiscoveRx PathHunter D2 beta-arrestin, luminescence, 90 min; 100% = 57 uM dopamine signal; in the data active = activation above about 40%; inconclusive = between about 15% and that limit
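DiscoveRx PathHunter D2 beta-arrestin cells (2,100/well) attached overnight, then compound-stimulated 90 min at 37 C in HBSS/10 mM HEPES/0.1% Tween-20 buffer; beta-galactosidase complementation read by luminescence after 1 h at ambient temperature. Dopamine 57 uM final (EC100) as control.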
Starred values were filed as active, the others as inactive; ? = inconclusive; / = not tested or not shown. Hits are enriched below; roughly 2.4% of the tested compounds scored in any of these assays.

SMILES	D2 PAM-1	D2 ag-1	D2 antagonist	D2 PAM-2	D2 ag-2
Nc1cc([N+](=O)[O-])ccc1Nc1ccccc1	16	0	2	-7	-8
CCOc1cc(N2CCOCC2)c(OCC)cc1NC(=O)CSc1ncccn1	12	-1	-9	1	3
c1ccc2c(c1)ncn2CCn1cnc2ccccc21	-3	-1	-16	-12	-4
COc1ccccc1CN1CCc2c([nH]c3ccccc23)C1	-19	4	53*	-69	-4
COc1ccc(OCC(=O)N/N=C(/C)Cc2ccccc2)cc1	7	0	32*	-4	-5
Cc1ccc(/C=N/N2CCN(c3ccccn3)CC2)cc1	13	1	-15	-8	-1
O=C(CCCn1cnc([N+](=O)[O-])n1)Nc1cccc(O)c1	6	2	35*	4	1
COc1ccc(C(=O)N/N=C/c2cn[nH]c2-c2ccc(OC)cc2OC)cc1	-30	-2	5	-37	-5
CCCOc1ccc(C(=O)NNC(=S)NC(=O)c2ccccc2)cc1	-18	45*	-8	-17	0
COCCNC(=S)N(CCc1c(C)[nH]c2ccc(C)cc12)Cc1cc(OC)c(OC)c(OC)c1	4	0	31*	4	4
Cc1cc(C)c(S(=O)(=O)N2CCN(C(=O)C(C)Cn3nc(C)nc3C)CC2)c(C)c1 (stereo not given)	12	1	35*	-9	3
Cc1ccc(NC(=S)NC2CC3CCC(C2)N3Cc2ccco2)c(C)c1 (stereo not given)	-15	0	4	-24	-2
COc1ccc(Cn2ccc3nc(C)c(C(=O)Nc4ccc(OC)cc4OC)cc3c2=O)cc1	2	-1	/	/	/
CC1CN(c2ncnc3c2cnn3-c2ccc(Cl)cc2)CC(C)O1 (stereo not given)	22	-1	31*	0	0
CCOCCCNC(=O)c1cc2c(=O)[nH]c3ccccc3c2s1	-13	39*	58*	8	?
O=C(C1CCCN(S(=O)(=O)c2cccc3nonc23)C1)N1CCN(c2cccc(C(F)(F)F)c2)CC1 (stereo not given)	5	0	/	/	/
Cc1ccc(S(=O)(=O)Nc2c(C)nc3nc(C)[nH]n3c2=O)c(C)c1	-13	1	36*	-5	1
Cc1ccc2onc(CNC(=O)NCc3ccc(Cl)cc3)c2c1	-1	/	/	/	/
CCN1CCCC1CNC(=O)c1csc2c1CCCC2 (stereo not given)	-18	-2	86*	-29	-2
O=C(COC(=O)CCc1c[nH]c(=O)[nH]1)Nc1cccc(Cl)c1	3	2	35*	-6	-3
Cc1ccccc1NC(=O)CSC1=C(C#N)C(c2ccsc2)CC(=O)N1 (stereo not given)	-1	1	37*	0	-2
O=C(c1cc2c(s1)CCCC2)N1CCN(Cc2ccc3c(c2)OCO3)CC1	-21	0	75*	-39	-3
CC(=O)SCC[N+](C)(C)C	-3	4	36*	3	-6
CCCNC(=O)C(Cc1cccc(Cl)c1)NC(=O)c1ccc(C#N)cc1 (stereo not given)	18	0	10	-2	-9
COc1ccc2nc(N(CCN(C)C)C(=O)/C=C/c3cccs3)sc2c1	-8	0	1	-19	-1
SMILES	D2 PAM-1	D2 ag-1	D2 antagonist	D2 PAM-2	D2 ag-2
Cc1ccc(C)c(N2CCN(CCCNC(=O)c3ccc4nc(N5CCCCC5)sc4c3)CC2)c1	-13	/	/	/	/
O=C(Cn1cccc1C(=O)c1ccccc1)NCCN1CCOCC1	-15	1	55*	-4	-2
O=C(c1ccc(Br)s1)N1CCN(Cc2ccc3c(c2)OCO3)CC1	-23	0	78*	-22	0
Cc1nn(C)c(C(=O)NNC(=S)NCc2ccco2)c1Cl	34*	-1	-17	-23	-4
O=C(CCNS(=O)(=O)c1ccccc1C(F)(F)F)N1CCN(C(c2ccccc2)c2ccccc2)CC1	0	0	-15	-12	0
CCCCC(=O)N1CCN(c2ccc(OC)cc2[N+](=O)[O-])CC1	9	0	30*	0	0
O=c1c2sc3ccccc3c2n(Cc2cccc(Cl)c2)c(=O)n1Cc1ccc(F)cc1	9	0	/	/	/
O=C(NCCCN1CCCC1=O)c1cc(NS(=O)(=O)c2ccc(F)cc2)cc(NS(=O)(=O)c2ccc(F)cc2)c1	-2	0	-1	-10	-1
Cc1cc2oc(=O)cc(CN3CCCCC3C)c2cc1Cl (stereo not given)	-4	-1	4	3	-5
CCc1cc(=O)oc2c(CN3CCN(C)CC3)c(O)c(Cl)cc12	35*	0	2	8	4
COc1ccc(N(C(=O)CNC(=O)c2ccco2)C(C(=O)NC2CCCC2)c2cccnc2)cc1 (stereo not given)	-1	1	5	8	-1
O=C(CSc1nc2ccccc2o1)Nc1nc(-c2ccccc2)cs1	-21	-1	30*	-13	-3
COc1ccc(C(=O)/C=C/Nc2ccc(S(=O)(=O)Nc3cc(OC)nc(OC)n3)cc2)c(OC)c1	7	0	31*	2	-2
O=C(O)CC(NC(=O)c1ccco1)c1ccco1 (stereo not given)	-1	1	-3	5	-3
Cc1ccc(CN(C(=O)c2cccs2)C2CCS(=O)(=O)C2)cc1 (stereo not given)	4	0	1	-2	-1
O=c1cc(-c2ccccc2)n2c(SCc3c(F)cccc3Cl)nnc2[nH]1	9	1	/	/	/
Cc1cccc(NC(=O)CCS(=O)(=O)c2ccc3c(c2)NC(=O)CS3)n1	-3	0	39*	-6	0
COc1ccc(-c2cnnn2-c2ccc(NC(=O)c3c(F)cccc3F)cc2)cc1	5	1	/	/	/
CN(C)c1ccc(/C=C/c2ccc3ccccc3n2)cc1	6	24	-24	-1	-1
Cc1cccc(C(=O)N2CCNC(=O)C2CC(=O)Nc2ccc(F)cc2)c1 (stereo not given)	2	/	/	/	/
Cc1cc(C(N)=O)c2ccccc2n1	-14	-1	50*	8	2

High-throughput results (PubChem)
